High-throughput results (PubChem BioAssay)
Shown are actives, neighbours in structure and some others; about 2.4% of the full set was active somewhere.
D2 antag = antagonists of human D2 dopamine receptor. HEK293 TREx D2 cells, calcium flux, dopamine EC80. inhibition, % at 10 µM. AID 485344. 340,000 compounds, 2% hits; in the data active = inhibition above about 30%; inactive = below that, where a call was filed; also: 0% is about no effect
Target sequence (P14416 whole entry, looked up): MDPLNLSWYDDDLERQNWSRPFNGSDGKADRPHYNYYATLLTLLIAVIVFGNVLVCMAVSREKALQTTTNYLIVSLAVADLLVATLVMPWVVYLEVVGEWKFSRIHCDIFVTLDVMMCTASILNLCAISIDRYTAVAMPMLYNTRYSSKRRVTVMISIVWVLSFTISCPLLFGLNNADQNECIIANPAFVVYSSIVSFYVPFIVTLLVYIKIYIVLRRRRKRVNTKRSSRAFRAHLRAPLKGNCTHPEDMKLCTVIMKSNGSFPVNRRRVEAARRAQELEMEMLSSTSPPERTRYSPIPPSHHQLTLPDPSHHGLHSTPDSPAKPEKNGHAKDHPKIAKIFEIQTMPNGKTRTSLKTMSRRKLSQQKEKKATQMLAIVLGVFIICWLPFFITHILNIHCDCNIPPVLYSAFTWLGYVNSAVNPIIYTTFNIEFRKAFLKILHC
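Inhibition of EC80 dopamine-driven calcium flux, recorded kinetically, defines activity here; cells are a tetracycline-induced HEK293 T-REx line expressing force-coupled D2.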
D2 ag-1 = activates the human D2 dopamine receptor | activation, % at 2 µM | HEK293 T-REx D2 cells, calcium flux agonist mode | P14416 | 340,000 compounds, 0.53% hits | AID 485358;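 active = activation over 3 SD above normal in the single-dose calcium agonist read, cut at about 30% in these data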; also: 0% is about no effect
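Tetracycline-induced HEK293 Trex cells with D2 receptor force-coupled to calcium signaling, plated overnight at 30 C and loaded with no-wash calcium dye. Calcium flux read kinetically for 180 s after compound addition; responses flag agonists.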
D2 PAM-1 = positive allosteric modulators of human D2 dopamine receptor; HEK293 T-REx D2, calcium flux, EC20 dopamine potentiation; potentiation, % at 10 µM; 340,000 compounds, 0.34% hits; AID 485347;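 active = potentiation over 3 SD above the plate norm, cut at about 30% in these data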; also: 0% is about no effect
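Using a no-wash calcium dye in inducible, force-coupled HEK293 Trex cells expressing D2, we tracked fluorescence each second for 180 s after compound, then for 180 s after EC20 dopamine to detect augmented signalling.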
D2 ag-2 = agonists of human D2 dopamine receptor (beta-arrestin). 360,000 compounds, 0.084% hits. P14416. AID 624465. activation, % (test concentration not listed). DiscoveRx PathHunter D2 beta-arrestin, luminescence, 90 min; 100% = 57 uM dopamine signal; in the data active = activation above about 40%
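Agonist mode: compounds alone added to overnight-plated D2 PathHunter cells for 90 min at 37 C, with 57 uM final dopamine (EC100) defining full response. Beta-arrestin recruitment detected by chemiluminescent reagent, read after 1 h at ambient temperature.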
D2 PAM-2 = human D2 receptor positive allosteric modulation. DiscoveRx D2 beta-arrestin cells, luminescence, 90 min; 100% = 57 uM dopamine signal. potentiation, % (concentration not given with the values). 360,000 compounds, 0.23% hits; in the data active = potentiation above about 50%
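PathHunter D2 cells, attached overnight at 37 deg C, received compound in DMSO plus dopamine at EC20 (50 nM final) for 90 min at 37 deg C. Beta-arrestin recruitment was read as luminescence after 1 h with detection reagent at ambient temperature.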
* hit, by the source's call; ? = inconclusive; . = not tested or not shown.

SMILES	D2 antag	D2 ag-1	D2 PAM-1	D2 ag-2	D2 PAM-2
C/C(=N\NC(=O)c1ccc(Br)cc1)c1cccc(NC(=O)c2cccnc2)c1	32.0*	-1.9	-18.5	-0.1	-2.8
CC(C)(C)C(=O)Nc1c(C(=O)N2CCN(c3ccc(F)cc3)CC2)oc2ccccc12	.	-0.1	-8.1	.	.
Cc1ccc(/C=[N+](\[O-])c2ccc(N(C)C)cc2)c2nsnc12	48.4*	9.2	-4.2	2.5	8.2
CC1CCN(C(=O)CSc2nnc3ccc(-c4cccnc4)nn23)CC1	37.8*	-0.1	-4.4	-1.5	16.0
O=C(Nc1cccc(Cl)c1)c1ccc(NCCCN2CCOCC2)c([N+](=O)[O-])c1	-10.4	-1.9	3.4	-2.4	-34.4
Cc1ccc(C(=O)CCC(=O)OCC(=O)N2c3ccccc3NC(=O)C2(C)C)cc1	.	.	.	-0.8	-17.8
S=C(Nc1ccc(Cl)cc1)NC1CC2CCC(C1)N2Cc1ccccc1 (stereo unspecified)	93.3*	3.1	-27.9	3.8	-24.0
O=C(CCN1C(=O)c2ccc([N+](=O)[O-])cc2C1=O)Nc1cccc(O)c1	-13.2	-0.5	5.1	?	62.9*
CCN1CCc2nc(SCC(=O)Nc3ccc(OC)cc3)c(C#N)cc2C1	35.7*	0.2	-23.3	-2.3	-19.9
CCCCn1c2ccccc2c2nnc(SCC(=O)NC3=NN=C(c4ccccc4)CS3)nc21	69.6*	-0.2	6.7	.	.
O=C(COc1ccccc1-c1ccccc1)N/N=C/c1cccc2ccccc12	-16.2	0.8	-0.6	-0.1	-2.5
COc1cc(NC(=O)c2ccc3c(SCC(=O)O)c4c(nc3c2)CCC4)cc(OC)c1OC	35.7*	-0.5	-11.4	-1.7	-10.0
Cc1ccc(NC(=O)C2CCCN2S(=O)(=O)c2cccc3cccnc23)cc1C (stereo unspecified)	.	0.0	-1.3	.	.
COc1cc(OC)c(N(C)C(=O)c2nn(C)c3c2CSc2ccccc2-3)cc1Cl	.	3.9	-2.8	.	.
COc1ccc(NC(=O)C2(c3ccc(NC(=O)c4ccc(OC)c(OC)c4)cc3)CCCC2)cc1	18.7	0.0	-2.6	5.1	-2.0
CCCCc1nnc(SCC(=O)Nc2nccs2)n1C	-5.7	0.5	15.3	-0.4	8.0
O=[N+]([O-])c1cccc(CN2CCN(c3cccc4[nH]ccc34)CC2)c1	42.1*	4.8	-21.5	-8.0	-27.2
CCS(=O)(=O)N1CCC(C(=O)NCCCN2CCC(Cc3ccccc3)CC2)CC1	5.3	0.6	-9.8	0.2	-4.1
CN(C)c1ccc(C(=O)/C=C/c2cccnc2)cc1	.	.	.	-3.3	-12.9
Cc1ccc(OCCCCNC(C)(C)C)c([N+](=O)[O-])c1	-7.8	-0.4	-14.6	-2.1	-32.3
O=C(CCCN1CCC(O)(c2ccc(Br)cc2)CC1)c1ccc(F)cc1	78.5*	1.0	-20.4	-3.9	-33.0
O=C(CSc1nc(-c2ccccc2)nc2c1CCCC2)c1ccc(Cl)cc1	.	0.4	0.5	.	.
COc1cc(C#N)ccc1OCC(=O)N1CCc2ccccc2C1	1.8	-0.6	38.2*	-6.2	-5.8
CCc1cc(=O)oc2cc(OCC(=O)NCCCn3ccnc3)ccc12	37.4*	0.0	2.6	6.2	-9.6
c1ccc(C2C3=C(CCCC3)Nc3ncnn32)cc1 (stereo unspecified)	31.5*	0.4	-1.7	1.1	-4.3
SMILES	D2 antag	D2 ag-1	D2 PAM-1	D2 ag-2	D2 PAM-2
O=C(Nc1ccc(Cl)cc1Cl)N1CCN(c2ncccn2)CC1	-13.9	6.2	-0.3	-2.7	2.9
Cc1ccc(OCCSc2nc3ccc(NC(=O)c4ccco4)cc3s2)cc1	.	.	-0.7	.	.
COC(=O)c1sccc1S(=O)(=O)N1CCN(c2cc(Cl)ccc2C)CC1	.	-0.8	0.7	.	.
Cc1ccc(C2=CC(=O)C[C@H](c3ccc(Cl)cc3)C2)cc1	-2.2	1.0	8.1	-5.7	-13.5
CCc1ccc(NC(=O)C2CCN(S(=O)(=O)c3ccc4c(c3)NC(=O)C(C)S4)CC2)cc1 (stereo unspecified)	4.9	-0.1	8.5	-0.1	-9.0
O=C(C[n+]1ccccc1)Nc1cc(C(F)(F)F)ccc1Cl	1.9	-1.0	3.8	-2.4	-44.4
CC(=O)N1c2ccc(S(=O)(=O)N(C)CC(=O)N3CCCC3)cc2CC1C (stereo unspecified)	-23.1	0.1	41.6*	-2.2	-6.7
